Measurements taken from PubChem BioAssay (Tox21).
Results filed as inconclusive are left out. Active and inactive are the calls of the source. Unless noted, calls follow the shape of the dose curve; as a rule, active = well fitted curve in the direction sought with a large enough effect in the repeat runs; inconclusive = weak or mixed curves; inactive = no such curve, though single readings can be large; an effect the other way counts as inactive or inconclusive.

Assays:
[1] = target: Estrogen receptor beta (Homo sapiens) (UniProt Q92731); assay: qHTS assay to identify small molecule antagonists of the estrogen receptor beta (ER-beta) signaling pathway (AID 1259378; active = well fitted inhibition curve with a large enough effect in the signal ratio in the repeat runs, not every such curve was filed as active; the % refers to the signal ratio)
Method in brief: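 ER-beta-UAS-bla HEK293T cells in 2% charcoal-stripped FBS medium treated with compound plus 1nM final 17-beta-estradiol for 16 hr at 37C. Beta-lactamase reporter read by FRET substrate fluorescence after 2 hours at room temperature.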

[2] = qHTS assay to identify small molecule agonists of the androgen receptor (AR) signaling pathway in the presence of an antagonist - cell viability counter screen (AID 1259379);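 also: MDA-kb2 human breast cancer cells carrying an MMTV luciferase reporter; series mostly up to about 92 µM; nearly all actives have a fitted effect of over 25% in size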
Method in brief: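 Counter screen for cell viability run in parallel with the AR agonist-mode luciferase assay. MDA-kb2 cells were co-treated with nilutamide (3.0uM final) and compounds, then incubated 16 hr at 37C, and CellTiter-Fluor fluorescence was measured.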

[3] = qHTS assay to identify small molecule agonists of the estrogen receptor beta (ER-beta) signaling pathway - cell viability counter screen (AID 1259380); also: nearly all actives have a fitted effect of over 30% in size
Method in brief: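 In this qHTS counter screen, HEK293T cells carrying an ER-beta/UAS beta-lactamase reporter, grown in 2% charcoal-stripped FBS, received compound for 16 hr; ATP-based CellTiter-Glo luminescence was then read after 30 min at room temperature.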

[4] = qHTS assay to identify small molecule antagonists of the estrogen receptor beta (ER-beta) signaling pathway - cell viability counter screen (AID 1259382); also: series mostly up to about 92 µM; nearly all actives have a fitted effect of over 55% in size
Method in brief: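 HEK293T ER-beta-UAS-bla, 2% charcoal-stripped FBS; compounds + 1nM E2 16 hr 37C; CellTiter-Glo luminescence, 30 min RT.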

[5] = qHTS assay to identify small molecule agonists or antagonists of the thyroid stimulating hormone receptor (TSHR) signaling pathway - wild type cell line counter screen (AID 1259384; calls by dose curve)
Method in brief: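 Wild-type Hek293 cells, 800/well, 18 h at 37C, then compound with Ro20-1724 for 30 min RT. cAMP by HTRF (cAMP-d2/anti-cAMP cryptate), 1 h RT, fluorescence read. 15 concentrations, triplicates.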

[6] = target: Thyrotropin receptor (Homo sapiens) (UniProt P16473); assay: qHTS assay to identify small molecule antagonists of the thyroid stimulating hormone receptor (TSHR) signaling pathway (AID 1259385; calls by dose curve; also: nearly all actives have a fitted effect of over 20% in size)
Method in brief: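 TSHR-HEK293 cells (800/well) plated 18 h, then compounds with Ro20-1724 and TSH at 1.5 ng/mL final, 30 min at room temperature. cAMP quantified by HTRF (cAMP-d2/anti-cAMP-cryptate, 1 h); 15 concentrations in triplicate.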

[7] = qHTS assay to identify small molecule agonists of the estrogen receptor alpha (ER-alpha) signaling pathway in the presence of an antagonist - cell viability counter screen (AID 1259386);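 also: series mostly up to about 92 µM; cells exposed to compounds for 22 h at 37 °C before the viability read; nearly all actives have a fitted effect of over 30% in size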
Method in brief: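 Steps: 5-day stripped-FBS culture; seed and incubate 24hr; add ICI-182,780 (10.0nM final); pin 15-point compound titration; incubate 22hr at 37C; add CellTiter-Fluor at 21hr; read fluorescence.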

[8] = target: Estrogen receptor beta (Homo sapiens) (UniProt Q92731); assay: qHTS assay to identify small molecule agonists of the estrogen receptor beta (ER-beta) signaling pathway (AID 1259377; active = well fitted activation curve with a large enough effect in the signal ratio in the repeat runs, not every such curve was filed as active; the % refers to the signal ratio)
Method in brief: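 qHTS in ER-beta-UAS-bla HEK293T cells: 6 hr settling, then 16 hr compound at 37C, then LiveBLAzer substrate 2 h at RT before fluorescence reading.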

[9] = target: Estrogen receptor (Homo sapiens) (UniProt P03372); assay: qHTS assay to identify small molecule agonists of the estrogen receptor alpha (ER-alpha) signaling pathway in the presence of an antagonist (AID 1259383; calls by dose curve; also: top concentration of the series differs between compounds; nearly all actives have a fitted effect of over 15% in size)
Method in brief: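 ER-alpha agonism measured under antagonist challenge: 10.0nM ICI-182,780 (final) plus compound, 15 concentrations, 22hr, VM7Luc4E2 ERE-luciferase cells. Read by luminescence.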

Measured: Potency

Sequence of Thyrotropin receptor (Homo sapiens) (P16473 whole entry, looked up): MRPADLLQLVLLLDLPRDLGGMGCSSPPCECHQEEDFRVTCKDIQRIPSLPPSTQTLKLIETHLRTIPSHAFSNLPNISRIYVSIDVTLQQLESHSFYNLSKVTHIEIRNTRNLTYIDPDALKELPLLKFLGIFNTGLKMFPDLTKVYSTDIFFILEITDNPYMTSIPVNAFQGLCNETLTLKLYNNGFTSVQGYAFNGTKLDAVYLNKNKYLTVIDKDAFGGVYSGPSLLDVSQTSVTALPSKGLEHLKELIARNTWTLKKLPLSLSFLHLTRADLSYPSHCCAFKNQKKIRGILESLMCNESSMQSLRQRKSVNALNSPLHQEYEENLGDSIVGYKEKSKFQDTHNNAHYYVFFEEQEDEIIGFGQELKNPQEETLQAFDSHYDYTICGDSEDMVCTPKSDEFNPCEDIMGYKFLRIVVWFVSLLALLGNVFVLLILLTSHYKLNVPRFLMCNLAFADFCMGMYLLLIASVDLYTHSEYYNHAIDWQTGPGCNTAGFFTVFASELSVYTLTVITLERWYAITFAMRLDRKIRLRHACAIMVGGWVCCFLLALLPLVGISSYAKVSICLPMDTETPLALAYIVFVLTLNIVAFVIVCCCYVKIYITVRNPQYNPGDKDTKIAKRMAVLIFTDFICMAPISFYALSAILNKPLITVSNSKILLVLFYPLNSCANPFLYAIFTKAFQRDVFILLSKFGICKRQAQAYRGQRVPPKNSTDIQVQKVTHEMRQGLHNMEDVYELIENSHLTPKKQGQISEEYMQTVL
Sequence of Estrogen receptor beta (Homo sapiens) (Q92731 whole entry, looked up): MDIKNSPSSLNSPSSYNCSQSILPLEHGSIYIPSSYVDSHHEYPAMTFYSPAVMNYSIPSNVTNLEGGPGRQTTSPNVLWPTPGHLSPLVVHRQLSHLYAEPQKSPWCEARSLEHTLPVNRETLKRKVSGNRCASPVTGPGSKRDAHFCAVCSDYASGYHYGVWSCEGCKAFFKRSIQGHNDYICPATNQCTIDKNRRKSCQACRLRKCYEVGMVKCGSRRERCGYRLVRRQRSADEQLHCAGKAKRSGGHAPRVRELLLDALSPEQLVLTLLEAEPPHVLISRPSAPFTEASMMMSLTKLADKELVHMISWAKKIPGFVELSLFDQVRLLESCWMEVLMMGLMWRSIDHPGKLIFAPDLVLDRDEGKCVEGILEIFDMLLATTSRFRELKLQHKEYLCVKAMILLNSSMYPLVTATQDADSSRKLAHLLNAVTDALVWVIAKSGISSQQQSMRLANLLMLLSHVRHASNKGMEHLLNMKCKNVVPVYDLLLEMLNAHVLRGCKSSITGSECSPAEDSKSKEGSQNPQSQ
Sequence of Estrogen receptor (Homo sapiens) (P03372 whole entry, looked up): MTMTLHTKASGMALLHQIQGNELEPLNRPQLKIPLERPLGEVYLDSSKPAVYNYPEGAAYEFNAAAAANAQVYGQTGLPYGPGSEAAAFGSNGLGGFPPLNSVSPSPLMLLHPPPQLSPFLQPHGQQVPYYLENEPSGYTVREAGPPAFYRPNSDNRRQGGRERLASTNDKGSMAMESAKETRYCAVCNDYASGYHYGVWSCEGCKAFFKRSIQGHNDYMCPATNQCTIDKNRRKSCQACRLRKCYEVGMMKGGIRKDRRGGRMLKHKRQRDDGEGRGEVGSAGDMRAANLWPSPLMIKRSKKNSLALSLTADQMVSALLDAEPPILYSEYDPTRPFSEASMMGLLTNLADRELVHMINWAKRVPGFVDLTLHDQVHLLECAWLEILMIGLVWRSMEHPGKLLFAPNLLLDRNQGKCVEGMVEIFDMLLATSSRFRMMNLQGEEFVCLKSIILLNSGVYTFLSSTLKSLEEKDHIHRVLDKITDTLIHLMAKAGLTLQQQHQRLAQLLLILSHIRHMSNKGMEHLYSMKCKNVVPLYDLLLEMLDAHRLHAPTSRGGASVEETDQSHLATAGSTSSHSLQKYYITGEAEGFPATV

ClC(Cl)Cl
not listed: [8] | [9]
inactive: all other assays above

COC(=O)c1ccc(OC)cc1
not listed: [1] | [9]
inactive: all other assays above

COc1ccccc1OCC(O)COC(N)=O (stereo not given)
not listed: [1] | [8]
inactive: all other assays above

CCCC1CCC(=O)O1 (stereo not given)
not listed: [1] | [8] | [9]
inactive: all other assays above

CC(=O)Nc1ccc(C)c(Cl)c1
not listed: [1] | [8] | [9]
inactive: all other assays above

CC(C)OC(C)C
not listed: [1] | [8]
inactive: all other assays above
